Consider 13 compounds from PubChem BioAssay (NCI).

Some test systems named below: T-47D breast; BT-549 breast; MDA-MB-435 melanoma; SW-620 colon; MCF7 breast; HCT-116 colon; HCC-2998 colon; KM12 colon; MDA-MB-468 breast.
Test in all cases: NCI-60 one-dose screen, 48 h (100 = growth as untreated, 0 = no growth, -100 = all killed)
What all share (conditions): 10 µM

Compounds without any hit were thinned out: in the full panel of roughly 83,000, 20% have a hit.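 Single-concentration screen, 48 h exposure, 96-well plates. Endpoint: percent growth. Below 10 = active.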 A number with no mark means an inactive call. The source made the active and inactive calls.

`COC(=O)C[C@](O)(CCCC(C)(C)O)C(=O)O[C@H]1C(OC)=C[C@@]23CCC(=O)N2CCc2cc4c(cc2[C@@H]13)OCO4`: the growth in the experiment with T-47D breast is 89.8%; in the experiment with BT-549 breast, 118%; in the experiment on MDA-MB-435 melanoma, 104%; in the experiment on SW-620 colon it was 91.9%; in the experiment on MCF7 breast, 87.3%; with HCT-116 colon, 89.7%. Also, the growth in the experiment on HCC-2998 colon is 88%; in the experiment with KM12 colon it was 98.3%; in the experiment with MDA-MB-468 breast, 81.1%.
Turning to `O=C1CCC(N2Cc3c(C#CCCCNC(=O)c4ccc(NC(=O)[C@@H]5NC6(CCCCC6)[C@@]6(C(=O)Nc7cc(Cl)ccc76)[C@H]5c5cccc(Cl)c5F)cc4)cccc3C2=O)C(=O)N1` (some centres not stated), the growth was 38.4% in the experiment on T-47D breast; 32.5% with BT-549 breast; 61.6% in the experiment with MDA-MB-435 melanoma; 84.7% in the experiment with SW-620 colon; 5.5% (active) in the experiment on MCF7 breast; 12.6% with HCT-116 colon. The growth was 58.6% in the experiment with HCC-2998 colon, 49.2% with KM12 colon and 39.3% in the experiment on MDA-MB-468 breast.
In the case of `COc1cc(/C=C/C(=O)c2ccc(F)cc2)ccc1Oc1nc(Nc2ccc(F)cc2)nc(N(C)C)n1`, the growth in the experiment on T-47D breast was 28.5%; in the experiment with BT-549 breast, 88.6%; with MDA-MB-435 melanoma, 68.5%; in the experiment with SW-620 colon it was 2.33% (active); in the experiment with MCF7 breast, 16.6%; in the experiment on HCT-116 colon it was 30.2%. Moreover, the growth in the experiment on HCC-2998 colon is 89%; in the experiment with KM12 colon it was 61%; with MDA-MB-468 breast, 28%.
Regarding `COC1=C[C@@]23CCC(=O)N2CCc2cc4c(cc2[C@H]3[C@H]1OC(=O)C(C)(C)O)OCO4`, the growth is 91.6% in the experiment with T-47D breast; 98.9% in the experiment with BT-549 breast; 98.4% with MDA-MB-435 melanoma; 105% in the experiment with SW-620 colon; 92.7% in the experiment with MCF7 breast; 101% in the experiment with HCT-116 colon. For the same compound, the growth in the experiment with HCC-2998 colon is 103%; in the experiment on KM12 colon, 101%; in the experiment with MDA-MB-468 breast, 91.5%.
With `Nc1nnc(-c2c[nH]c3ncccc23)c(-c2c[nH]c3ccc(Br)cc23)n1`, the growth is 22.4% in the experiment on T-47D breast; 38.6% with BT-549 breast; 47.2% in the experiment on MDA-MB-435 melanoma; 54.9% with SW-620 colon; 22.5% with MCF7 breast; 21.9% in the experiment with HCT-116 colon. Besides, the growth is 74.5% in the experiment on HCC-2998 colon, 39.3% in the experiment on KM12 colon and 50.4% in the experiment on MDA-MB-468 breast.
For the compound `Nc1cc(-c2cccc(C(=O)NCc3ccc4c(c3)OCO4)c2)ccn1`, the growth is 77.4% in the experiment with T-47D breast; 96.8% in the experiment on BT-549 breast; 102% in the experiment on MDA-MB-435 melanoma; 110% in the experiment on SW-620 colon; 86.5% with MCF7 breast; 95.1% in the experiment on HCT-116 colon. In addition, the growth in the experiment on HCC-2998 colon is 103%; in the experiment on KM12 colon, 106%; in the experiment with MDA-MB-468 breast, 88.1%.
As to `CC1(C)CC[C@]2(C(=O)Nc3ccccc3)CC[C@]3(C)C(=CC[C@@H]4[C@@]5(C)CC[C@H](N)C(C)(C)[C@@H]5CC[C@]43C)[C@H]2C1`, the growth with T-47D breast is 81.5%; with BT-549 breast it was 113%; in the experiment on MDA-MB-435 melanoma, 59.1%; in the experiment on SW-620 colon, 8.55% (active); with MCF7 breast, -73.8% (active); with HCT-116 colon, -99.5% (active). In addition, the growth is -64.3% (active) with HCC-2998 colon, 36.1% in the experiment on KM12 colon and 1.83% (active) in the experiment on MDA-MB-468 breast.
On to `Nc1nnc(-c2c[nH]c3ccc(F)cc23)c(-c2c[nH]c3ncccc23)n1`, for which the growth is 31.7% with T-47D breast; 46.7% in the experiment on BT-549 breast; 60.9% in the experiment on MDA-MB-435 melanoma; 73.6% in the experiment with SW-620 colon; 34% in the experiment on MCF7 breast; 25% in the experiment with HCT-116 colon. Also, the growth in the experiment with HCC-2998 colon was 97.9%; in the experiment on KM12 colon, 49.5%; in the experiment with MDA-MB-468 breast, 54.1%.
Regarding `COc1ccc2cc([C@H](C)C(=O)NCc3ccccc3)ccc2c1`, the growth is 41.5% in the experiment on T-47D breast; 42.8% with BT-549 breast; -13.2% (active) in the experiment with MDA-MB-435 melanoma; 29.3% with SW-620 colon; 22.5% with MCF7 breast; 37% in the experiment on HCT-116 colon. Besides, the growth in the experiment with HCC-2998 colon is 50.7%; in the experiment with KM12 colon, 39.1%; with MDA-MB-468 breast it was -20.3% (active).
As to `Cc1ccc(-c2nc3ccc(C(=O)N=Nc4c(O)[nH]c5ccc(Cl)cc45)cc3[nH]2)cc1`, the growth is -4.44% (active) in the experiment with T-47D breast; -1.74% (active) in the experiment on BT-549 breast; -61.5% (active) in the experiment with MDA-MB-435 melanoma; -34% (active) in the experiment with SW-620 colon; -26.9% (active) in the experiment on MCF7 breast; 0.963% (active) with HCT-116 colon. In addition, the growth in the experiment with HCC-2998 colon was -66.8% (active); in the experiment on KM12 colon it was 4.98% (active); with MDA-MB-468 breast, -75% (active).
Consider `COc1cccc2nc(Nc3ccc(F)c(NC(=O)c4ccc(CN5CCN(C)CC5)c(C(F)(F)F)c4)c3)ccc12`, for which the growth in the experiment with T-47D breast was 22%; with BT-549 breast, 82.6%; with MDA-MB-435 melanoma, -69.3% (active); in the experiment with SW-620 colon it was -63% (active); in the experiment with MCF7 breast, -61.3% (active); with HCT-116 colon, 1.84% (active). For the same compound, the growth in the experiment on HCC-2998 colon was -94.5% (active); in the experiment with KM12 colon it was -22.2% (active); with MDA-MB-468 breast, -48.9% (active).
Consider `Cc1ccc2nc(COc3ccc(C(=O)NNC(=S)NC(=O)c4ccccc4)cc3)[nH]c2c1`, for which the growth in the experiment with T-47D breast was 60.5%; in the experiment on BT-549 breast, 81.8%; in the experiment with MDA-MB-435 melanoma, 64.3%; with SW-620 colon it was 39.5%; in the experiment on MCF7 breast, 30.6%; in the experiment on HCT-116 colon it was 38.5%. The growth in the experiment on HCC-2998 colon was 66.1%; in the experiment with KM12 colon it was 49.4%; in the experiment on MDA-MB-468 breast, 55.6%.
For `O=C1NC(=NC23CC4CC(CC(C4)C2)C3)N/C1=C\c1ccc2ncccc2n1`, the growth is -9.66% (active) in the experiment with T-47D breast; -81.3% (active) in the experiment with BT-549 breast; -11.4% (active) in the experiment on MDA-MB-435 melanoma; 2.73% (active) with SW-620 colon; -19.4% (active) in the experiment on MCF7 breast; 17.9% in the experiment on HCT-116 colon. Moreover, the values for the growth in the experiment with HCC-2998 colon, in the experiment on KM12 colon and in the experiment on MDA-MB-468 breast were 3.26% (active), -0.698% (active) and -63% (active), respectively.
